# Among all 96,000 compounds or so, about 1,200 (1.2%) were called active. For the sample, actives were picked, then their nearest neighbours and some compounds at random. A number with no mark means an inactive call. No stated cut-off is given here; in the data, active means activation fold above about 2; inactive means the rest.
# Biological target: Alkaline phosphatase, placental type (Homo sapiens) (UniProt P05187)
# Assay: activation of human placental alkaline phosphatase – biochemical, luminescence, HTS (AID 696)
# Conditions: purified PLAP enzyme, luminescent substrate read-out; at 20 µM; hits give high values
# Sequence of Alkaline phosphatase, placental type (Homo sapiens) (P05187 whole entry, looked up): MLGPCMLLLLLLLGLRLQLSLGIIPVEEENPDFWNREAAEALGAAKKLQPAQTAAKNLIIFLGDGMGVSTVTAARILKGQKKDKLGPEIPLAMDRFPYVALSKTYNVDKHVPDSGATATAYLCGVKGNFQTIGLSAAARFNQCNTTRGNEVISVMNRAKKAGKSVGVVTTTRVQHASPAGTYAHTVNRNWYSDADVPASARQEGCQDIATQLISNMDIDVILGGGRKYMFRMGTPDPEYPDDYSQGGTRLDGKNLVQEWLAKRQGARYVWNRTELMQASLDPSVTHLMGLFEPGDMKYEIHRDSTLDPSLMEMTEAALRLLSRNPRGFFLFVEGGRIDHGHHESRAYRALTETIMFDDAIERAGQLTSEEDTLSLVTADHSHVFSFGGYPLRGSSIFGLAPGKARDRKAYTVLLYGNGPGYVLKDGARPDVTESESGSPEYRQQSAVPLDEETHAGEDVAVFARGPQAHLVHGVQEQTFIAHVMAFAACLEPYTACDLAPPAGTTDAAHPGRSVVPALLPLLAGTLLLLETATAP
row,Structure (SMILES),activation fold
1,O=C1C2C3C=CC(C4CC34)C2C(=O)N1/N=C/c1ccc(-c2ccccc2[N+](=O)[O-])o1 (stereo not given),0.9
2,Cc1ccc(SC(=O)COc2ccc(C)c(C)c2)cc1,1
3,CC1CC(C)CN(C/C=C/c2ccccc2[N+](=O)[O-])C1 (stereo not given),1.2
4,Cc1nn(C)cc1/C=C1\CCC/C(=C\c2cn(C)nc2C)C1=O,1.8
5,Cc1cccc(NC(=O)CSc2nnc(-c3ccco3)o2)c1,2 (active)
6,CCOc1nnc(C)c2c(C)n(-c3cccc(Cl)c3)nc12,2.1 (active)
7,CCOc1ccc(Nc2nc(Cc3nnc(SCC(=O)c4ccc(C)cc4)o3)cs2)cc1,0.7
8,CCCC(=O)Nc1cc(OCC)c(NC(=O)NC2CCCCC2)cc1OCC,0.9
9,O=C(CSCc1ccccc1)N1CCc2ccccc21,0.7
10,Cc1cccc(N(CC(=O)N=Nc2c(O)[nH]c3ccccc23)S(C)(=O)=O)c1C,1.9
11,Cc1[nH][nH]c(=O)c1N=Nc1ccccc1,1.1
12,CCc1ccccc1NC(=O)CSc1nnc([C@@H](NC(=O)OC(C)(C)C)C(C)C)o1,1.4
13,CCOC(=O)N1CCN(C(=O)CSc2ccc(Cl)cc2)CC1,1.4
14,COc1cc2c(cc1OC)C(C(=O)NCc1ccco1)C1c3ccccc3CCN1C2=O (stereo not given),1.2
15,C[C@H](NC(=O)OC(C)(C)C)c1nnc(SCC(=O)Nc2ccc(Br)cc2)o1,1.2
16,CCCc1nc2scc(-c3ccc(C)cc3)c2c(=O)n1N,0.9
17,Cc1c(C(=O)N2CCOCC2)[nH]c2ccc(OCc3ccccc3)cc12,2 (active)
18,CCOC(=O)c1sc(NC(=O)CSc2nnc(-c3ccco3)o2)c(C(=O)OCC)c1C,1
19,CN(C(=O)CSc1nnc(N)s1)c1c(N)n(Cc2ccccc2)c(=O)[nH]c1=O,1.1
20,O=C(CN1C(=O)C2C3C=CC(C3)C2C1=O)Nc1nc(-c2ccccn2)cs1 (stereo not given),2.3 (active)
21,NC(=O)c1ccsc1NC(=O)c1ccco1,1
22,CCN(CC)S(=O)(=O)c1ccc2nc(CSc3nnnn3-c3ccc(O)cc3)[nH]c2c1,2.7 (active)

row,Structure (SMILES),activation fold
1,COC(=O)c1ccc(CSc2nnc(NC(C)C)s2)cc1,0.9
2,CCNc1nc(N)nc(-c2cc(Cl)ccc2OC)n1,1
3,Cc1sc(NC(=S)NC(=O)c2cccs2)nc1-c1ccc(CC(C)C)cc1,1.5
4,CCC(C)(C)c1ccc(Oc2ccc(NC(=O)COC(=O)C3=COCCO3)cc2)cc1,2.9 (active)
5,COCCn1c(C)cc(C2=NNC(=Nc3ccc(F)cc3)SC2)c1C,1.2
6,Cc1occc1C(=O)Nc1nnc(-c2ccncc2)s1,1
7,CCc1c(C)nc2cc(C)[nH]n2c1=O,0.9
8,COc1ccc(C(C#N)N2N=C(C)CC2(C)C)cc1 (stereo not given),0.9
9,O=C1C=C(c2ccc(Cl)cc2)C(=O)N1Nc1ccccc1,0.9
10,CC(=O)c1sc(NC(=O)c2ccc(C)cc2)nc1C,1.2
11,COc1ccc(CCNC(=O)COC(=O)c2ccc[nH]c2=O)cc1,1
12,O=C(CN1CCSCC1)N/N=C/c1ccc(F)cc1F,1
13,Cc1ccc(-c2cnc(NC(=O)CCC(=O)N(C)Cc3ccccc3)n2C)cc1,1.5
14,CCOC(=O)C1=C(CNC2CCCCC2)NC(=O)NC1c1cc(C)ccc1C (stereo not given),1.1
15,COc1cc2c(cc1NC(=O)CN1CCN(S(=O)(=O)c3ccc(F)cc3)CC1)oc1ccccc12,2.2 (active)
16,O=C(Nc1nnc(SCc2ccccc2)s1)c1ccco1,1.1
17,COc1ccccc1NC1=NC2(CCCC2)N=C(N)N1,0.8
18,COc1ccc(NC(C)=O)cc1NC(=O)CN1CCN(C2c3ccccc3-c3ccccc32)CC1,2.8 (active)
19,COc1ccc2nc(N3CCCC(O)C3)c(C#N)cc2c1 (stereo not given),1.8
20,COc1ccc(OC)c(NC(=O)CN2CCN(C(=O)c3ccco3)CC2)c1,1.2
21,Cc1ccc(C(=O)Nc2c(C#N)c(C)c(C)n2Cc2ccccc2)cc1,0.9
22,O=c1cc(N2CCN(Cc3ccccc3)CC2)c(-c2ccccc2)n[nH]1,1

row,Structure (SMILES),activation fold
1,CC1=NN(C(=O)Cc2ccc(C)cc2)C(O)(c2cccnc2)C1 (stereo not given),2.4 (active)
2,C=CCn1c(SCc2c(C)noc2C)nc2sc3c(c2c1=O)CCC(C)C3 (stereo not given),1.4
3,CC(C)NC(=O)NC(=O)COC(=O)c1ccc(NC(=O)CC#N)cc1,1.4
4,COc1ccc(OCC(=O)NNC(=O)c2ccc(-c3ccccc3)cc2)cc1,1.5
5,Cc1cccc(N2C(=O)C3C(c4ccccc4)OC4(C(=O)c5ccccc5C4=O)C3C2=O)c1 (stereo not given),1.2
6,O=C(COC(=O)c1ccc(Oc2ccccc2)cc1)Nc1nnc(-c2ccccc2)o1,2 (active)
7,COc1ccc(S(=O)(=O)Nc2ccc3oc(C)c(C(C)=O)c3c2)cc1,1.3
8,CC1CCCN(C(C(=O)Nc2ccc(C(C)C)cc2)c2ccc3c(c2)OCO3)C1 (stereo not given),1.6
9,COc1ccccc1NC1=NC(c2ccc(Cl)cc2)N=C(N)N1 (stereo not given),2.2 (active)
10,COc1ccccc1OCc1nc2ccccc2s1,1
11,Cn1c(Cc2cccc3ccccc23)nnc1SCC(=O)N1CCN(c2cccc(Cl)c2)CC1,1.5
12,N#C/C(=C(\O)CCl)c1nnc2n1CCCCC2,0.8
13,COc1ccc(C(C)=O)cc1CN1C(=O)NC2(CCCCC2C)C1=O (stereo not given),1
14,CCOC(=O)c1c(NC(=O)CCl)sc(C(=O)N(CC)CC)c1C,1.7
15,C/C(=N\NC(=O)Cc1ccc(Cl)cc1)c1ccccn1,1.8
16,COc1ccc(Cl)cc1NC(=O)c1oc(C)nc1C,1.4
17,Cc1cccc(N(CC(=O)N2CCOCC2)S(C)(=O)=O)c1,0.8
18,CCOC(=O)c1c(NC(=O)c2cccs2)sc(C)c1C,1.1
19,O=C(NCCN1C(=O)C2C3C=CC(C3)C2C1=O)Nc1ccccn1 (stereo not given),1.1
20,COCCCn1c(SCc2cccc(OC)c2)nc2cc(OC)c(OC)cc2c1=N,1.5
21,Cc1[nH]n(-c2cccc(Cl)c2)c(=O)c1/C=N/n1c(C)nc2ccccc2c1=O,2.1 (active)

# Reference: PubChem BioAssay AID696 (Sanford-Burnham Center for Chemical Genomics, 2007)
